Laboratory results as given in PubChem BioAssay AID449764 (Southern Research Specialized Biocontainment Screening …, 2010).
Out of some 2,300 compounds screened, about 1,700 (74%) were called active. The rule behind the calls is not given here. So high a share suggests a set chosen from earlier hits. The list shows a part of the results. Entries with a potency or affinity are not part of this list.

Test: Confirmatory growth inhibition assay, Mycobacterium tuberculosis H37Rv, absence of glycerol (AID 449764);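 note: growth read after 7 days of incubation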
Details: no glycerol; series mostly up to 100 µM; inhibition: at the top concentration

Compound | inhibition
C/C(=N\NC(=O)CC(C)C)c1c(C(F)(F)F)[nH]n(-c2nc3ccccc3s2)c1=O | 10.1% (inactive)
Oc1cccc(-c2nc3ccccc3s2)c1 | 5.57% (inactive)
Cc1ccc(NC(=O)CNCc2cccs2)cc1Br | 7.81% (inactive)
COC(=O)c1ccc(N/C(C)=C/C(=O)c2ccc(C)o2)cc1 | -5.59% (inactive)
O=C(c1cccc([N+](=O)[O-])c1)N1CCN(c2ccc(N3CCOCC3)nn2)CC1 | -4% (inactive)
S=c1[nH]c2ccc3ccccc3c2[nH]1 | 2.34% (inactive)
Oc1ccccc1C=NC1=NN(c2cccc(C(F)(F)F)c2)CC1 | 9.07% (inactive)
CCCCCCc1ccc(N2C[C@H](C)[C@@H](CC(=O)NCc3ccccc3)C2=O)cc1 | 4.93% (inactive)
O=Cc1ccc(-c2ccc(Cl)cc2Cl)[nH]1 | 1.82% (inactive)
O=C(Nc1ccc(-c2noc(CCc3ccccc3)n2)cc1)c1cccnc1 | 15.6% (inactive)
CNC(=O)c1csc(-c2ccc(Cl)cc2)n1 | -10.9% (inactive)
CN1C(=O)c2cccc3c(Br)ccc(c23)C1=O | 12.8% (inactive)
O=C(C1CC(=O)N(c2ccc3c(c2)OCCO3)C1)N1CCN(c2cccc(C(F)(F)F)c2)CC1 (stereo not drawn) | -5.7% (inactive)
CO/N=C\CC(=O)Nc1ccc(Oc2ccccc2)cc1 | -1.66% (inactive)
COc1ccc(-c2cc(C(=O)N(C)CC(=O)Nc3cccc(F)c3)c3ccccc3n2)cc1 | -7.46% (inactive)
CCc1ccc(NC(=O)c2ccc(C3SCC(=O)N3CCc3ccccc3)cc2)cc1 (stereo not drawn) | 18.5% (inactive)
COc1cc(/C=N/N2CCOCC2)ccc1OCc1ccc(Cl)cc1 | 7.51% (inactive)
CC(C)OC(=O)c1ccc(N)cc1 | 0.17% (inactive)
CC(=O)Oc1ccc2occ(C(=O)c3cccs3)c2c1 | -6.49% (inactive)
CCCC1CCC(C(=O)Nn2c(C)nc3ccccc3c2=O)CC1 (stereo not drawn) | -9.95% (inactive)
CCOC(=O)c1cc(CC)sc1NC(=O)c1cc(OCC)c(OCC)c(OCC)c1 | 0.67% (inactive)
Nc1nc2ccccc2n1/N=C/c1ccc(Br)cc1 | -0.83% (inactive)

Compound | inhibition
CCOc1cc(C2NN=C(c3ccc(C)cc3)S2)ccc1O (stereo not drawn) | 9.69% (inactive)
CC(=O)c1ccc(NC(=O)COC(=O)c2c3c(nc4ccccc24)/C(=C\c2cccs2)CCC3)cc1 | 4.09% (inactive)
CC(/C=C/C=C/c1ccccc1)=N\NC(=O)c1cccnc1 | -10.2% (inactive)
CCNc1nc(NCC)n2c(SC(C(=O)Nc3cc(C)ccc3C)c3ccccc3)nnc2n1 (stereo not drawn) | -4.86% (inactive)
Cc1ccc(-c2cn3cccnc3n2)cc1NC(=O)c1ccc(Br)o1 | 2.75% (inactive)
Clc1nc2c(-c3ccccc3)nnn2c2ccccc12 | 1.59% (inactive)
CCCCc1ccc(NC(=O)CSC2=NN3CCCC(=O)N=C3S2)cc1 | 16% (inactive)
COc1ccccc1/C=C/C1=NC(=C\C=C/c2ccccc2)/C(=O)O1 | 1.32% (inactive)
Cc1ccc(-c2nnc(C)c(N3CCCC3)n2)cc1 | 21.2% (inactive)
CC(OC(=O)CCN=C1NS(=O)(=O)c2ccccc21)C(=O)Nc1ccc(F)c(F)c1F (stereo not drawn) | -29.2% (inactive)
COc1cc(NC(=O)c2ccc(C(C)(C)C)cc2)c(OC)cc1NC(=O)CN1CCCCC1 | 0.98% (inactive)
Cc1sc2nc(CN(C(=O)NC3CCCCC3)C3CCCC3)[nH]c(=O)c2c1C | 13.8% (inactive)
Cc1cc(Nc2ccccc2)c2c([N+](=O)[O-])ccc(C)c2n1 | -0.97% (inactive)
O=Cc1ccc2noc(-c3ccc(Cl)cc3)c2c1 | 20.9% (inactive)
Cc1nn(-c2ccccn2)c2c1-c1nc(N3CCOCC3)ncc1CC2 | 5.91% (inactive)
CC(C)N1C(=O)NC(=O)C2(Cc3cc([N+](=O)[O-])ccc3N(C)C2c2ccccc2)C1=O (stereo not drawn) | -12% (inactive)
CN(C)c1nc(NCc2ccccc2)nc(N/N=C/c2ccc3c(c2)OCO3)n1 | 22.3% (inactive)
CCCCn1c(N)c(N(CC(C)C)C(=O)c2oc3c(Cl)cccc3c2C)c(=O)[nH]c1=O | 2.95% (inactive)
OCCN(/C=N/c1nc(-c2ccc(Br)cc2)cs1)CCO | 9.76% (inactive)
CC(C)(C)n1c(O)c(C=Nc2ccc3c(c2)CCC3)c(=O)[nH]c1=O | -1.75% (inactive)
CCOC(=O)c1c(/N=C/N(C)C)sc(/C=N/Nc2ccccc2)c1-c1ccccc1Cl | 25.8% (inactive)
COCCn1c(-c2ccc(OC(F)(F)C(F)C(F)(F)F)cc2)nc2c1c(=O)[nH]c(=O)n2CC(C)C (stereo not drawn) | 4.24% (inactive)

Compound | inhibition
COc1ccccc1N1C(=O)NC(=O)/C(=C/c2ccc([N+](=O)[O-])s2)C1=O | -5.18% (inactive)
N#CCCn1cc(/C=C2\NC(=S)N(c3ccccc3)C2=O)c(-c2ccc(-c3ccccc3)cc2)n1 | 3.09% (inactive)
CN1/C(=N\O)c2cccc3cccc1c23 | 10.6% (inactive)
Cc1cc(OCc2nc3ccccc3s2)ccc1N | 7.73% (inactive)
Cc1cc(O)c(/C=N/Nc2cccc(Cl)c2)c(=O)o1 | 5.78% (inactive)
COc1ccc(-c2c(-c3cc(OC)cc(OC)c3)n(C)c3ccc(-c4ccn[nH]4)cc23)cc1 | 7.87% (inactive)
Nc1ccc(N=Nc2ccccc2)c(N)n1 | 13.5% (inactive)
CC(=O)/C(=C\Nc1ccc(OCc2ccccc2)cc1)c1ccccc1 | -1.34% (inactive)
CCC(C)OC(=O)C(C)Oc1ccc(-c2ccccc2)cc1 (stereo not drawn) | 6.06% (inactive)
CC(=O)c1cccc(Nc2nc(-c3cccnc3)cs2)c1 | 2.69% (inactive)
O=c1[nH][nH]c(-c2ccccc2O)c1C(C[N+](=O)[O-])c1cccc(Cl)c1 (stereo not drawn) | 2.82% (inactive)
COc1cc2[nH]c(Cl)c([N+](=O)[O-])c2cc1OC | 1.76% (inactive)
C#CCOC(=O)/C(=C/c1ccc(F)cc1)NC(C)=O | 5.26% (inactive)
CN1[C@@H]2CC[C@H]1CC(OC(=O)[C@H](CO)c1ccccc1)C2 (stereo partly drawn) | 1.31% (inactive)
CCOc1cc(/C=N\NC(=O)Cn2nc([N+](=O)[O-])cc2C)ccc1OCc1cccc2ccccc12 | 0.56% (inactive)
N#CC1=C(N)NC(SCC(=O)c2ccccc2)=C(C#N)C12CCCC2 | -2.36% (inactive)
CCOc1ccc2nc(/N=C/c3nc(-c4ccccc4)oc3O)sc2c1 | 0.07% (inactive)
COc1ccccc1/C=N/NC(=O)NC12CC3CC(CC(C3)C1)C2 | 1.84% (inactive)
Nc1ccc(OCc2ccco2)cc1 | -7.58% (inactive)
Nc1cnc(-c2ccccc2)nc1Cl | -1.81% (inactive)
Cc1ccc(-c2ccc(/C=N/c3ncn[nH]3)o2)cc1Cl | 2.85% (inactive)
COc1ccc(-c2nc(C#N)c(N3CCc4ccccc4C3)o2)cc1OC | 4.49% (inactive)

Compound | inhibition
COc1ccc(NC(=O)C(=O)NCC(c2ccco2)N2CCc3ccccc3C2)cc1 (stereo not drawn) | -1.43% (inactive)
C=CCOc1ccc(/C=N/O)cc1Cl | -31.2% (inactive)
Cc1ccccc1C1C(C#N)=C2N=C(N)c3c(sc4c3CCCCC4)N2C2=C1C(=O)CC(C)(C)C2 (stereo not drawn) | 0.66% (inactive)
C[C@]12CCC(=O)C[C@@H]1CC[C@@H]1[C@@H]2CC[C@]2(C)C=CC[C@@H]12 | 0.91% (inactive)
Cn1c(=S)c2[nH]c(SCCN3CCCC3)nc2n(C)c1=O | 9.66% (inactive)
CCOC(=O)c1ccc(N=C(CC)c2c(O)n(C)c(=O)n(C)c2=O)cc1 | 8.56% (inactive)
CCCN(CC1CC1)C(=O)COC(=O)c1ccc2c(c1)C(=O)N(c1ccc(OCC)cc1)C2=O | 19.1% (inactive)
CN(C(=O)COC(=O)/C=C/c1ccc(Cl)c(Cl)c1)c1c(N)n(Cc2ccccc2)c(=O)[nH]c1=O | -3.74% (inactive)
C=CCOc1ccc(/C=C/C(=O)OCC(=O)NCC2CCCO2)cc1 (stereo not drawn) | 1.65% (inactive)
CC(C)c1ccc(-c2nn(-c3ccccc3)cc2C(=O)NCC2CCCO2)cc1 (stereo not drawn) | 0.34% (inactive)
O=S(=O)(c1ccc(Cl)cc1)N1CCC(n2cnc3cc(C(F)(F)F)ccc32)CC1 | -5.67% (inactive)
O=C1NC(=Nc2ccccc2)S/C1=C\C=C\c1ccco1 | -1.01% (inactive)
CCCC(O)(CCC)C(=O)NNc1ccc(C)cc1 | 0.93% (inactive)
CC(=O)N1C(Nc2ccc(Cl)cc2)CCN1c1ccccc1 (stereo not drawn) | 1.97% (inactive)
CCOc1ccc(N=CNc2ccc(OCC)cc2)cc1 | 4.25% (inactive)
Cc1ccc(C(=O)Nc2ccc3c4c(cccc24)CC3)cc1[N+](=O)[O-] | -1.35% (inactive)
Cc1cc(NC(=O)CCN2C(=O)C3C4C=CC(C4)C3C2=O)ccc1Br (stereo not drawn) | -2.08% (inactive)
CCn1c(SCC(=O)Nc2nc3ccc(C)cc3s2)nc2c(c1=O)SC(C)C2 (stereo not drawn) | 5.17% (inactive)
Cc1ccc(-c2ccc(=O)n(CC(=O)N3CCN(c4cc(Cl)ccc4C)CC3)n2)cc1 | 7.68% (inactive)
CCOC(=O)c1ccc(N=Cc2c(O)c3ccccc3oc2=O)cc1 | 0.57% (inactive)
O=C(CCC1CCCC1)c1c(O)c2ccccc2oc1=O | 0.56% (inactive)
CCCCCCCCCCC[C@@H](C[C@@H]1OC(=O)[C@H]1CCCCCC)OC(=O)[C@H](CC(C)C)NC=O | -2.49% (inactive)

Compound | inhibition
COc1cccc(/C=C/c2nc(C#N)c(NCC(C)C)o2)c1 | 5.57% (inactive)
O=C(O)Cc1c[nH]c2ccc(O)cc12 | 5.07% (inactive)
O=C1C(c2ccccc2)=[N+]([O-])c2ccccc21 | 13.8% (inactive)
O=C1C(=O)c2ccccc2C(O)=C1C1CCC(c2ccc(Cl)cc2)CC1 (stereo not drawn) | 3.58% (inactive)
COc1ccc(N=C/C=C2/C=C(c3ccccc3)OC(C)(C)O2)cc1 | -15.1% (inactive)
CCCCOC(=O)c1ccc(O)cc1 | 2.54% (inactive)
CCOc1ccc(/C=C/C2=Cc3c(sc(NC(=O)CSc4n[nH]c(N)n4)c3C#N)C(C)(C)C2)cc1 | 4.45% (inactive)
Cc1ccc(C(=O)COC(=O)C2CC(=O)N(c3nc(-c4ccccc4)cs3)C2)cc1C (stereo not drawn) | 4.55% (inactive)
Cc1cc(C)n2[nH]c(=O)c(N=Nc3cccc(C(F)(F)F)c3)c2n1 | 13.8% (inactive)
O=c1ccn(-c2ccccc2)[nH]1 | -5.26% (inactive)
Cc1[nH]n(-c2ccccc2)c(=S)c1C=NCCCN=Cc1c(C)[nH]n(-c2ccccc2)c1=S | -3.3% (inactive)
Cc1c(O)c(=O)n(-c2ccccc2)n1C | -11.3% (inactive)
O=C(OCC(=O)C12CC3CC(CC(C3)C1)C2)c1ccc(O)cc1O | -5.85% (inactive)
CC(=O)NC1C(c2nc3ccccc3s2)=C(c2ccccc2)C(=O)N1c1ccc(C)cc1 (stereo not drawn) | -15.8% (inactive)
CCc1ccc(N=CC23c4ccccc4C(c4ccccc42)C2C(=O)N(c4ccc(OC)cc4)C(=O)C23)cc1 (stereo not drawn) | -0.01% (inactive)
COc1ccc(NCc2n[nH]nc2-c2ccccc2)cc1Cl | -3.72% (inactive)
C=CCSc1n[nH]c(-c2ccc(OCCCC)cc2)n1 | 10.5% (inactive)
O=C(O)C1CC=CCC1C(=O)NNc1ccccc1 (stereo not drawn) | -1.55% (inactive)
CCOP(=O)(OCC)/C(=C/N1CCCCC1)NC(=O)c1ccccc1 | 0.96% (inactive)
CCOc1cc(C(=O)OCc2ccc(C(=O)OC)o2)cc(Br)c1OC | 0.05% (inactive)
